Screening data: PubChem BioAssay, National Center for Advancing Translational Sciences (NCATS)
BAZ2B block = BAZ2B (human) inhibition | Q9UIF8 | AlphaScreen BAZ2B-H3K14Ac peptide displacement | Potency, µM (top dose mostly 114 µM), most hits filed as inhibitors | hit rate 4.4% among 360,000 | AID 504333; further: nearly all actives have a fitted effect of over 60% in size
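Multi-concentration screen (max 110 uM) measuring displacement of acetylated histone H3 peptide from BAZ2B by AlphaScreen, using 50 nM protein, 50 nM peptide and 10 ug/mL streptavidin donor plus Ni-chelate acceptor beads.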
JMJD2A Tudor inh = JMJD2A Tudor domain (human) inhibition | hit rate 4.4% among 390,000 | O75164 | Potency, µM (doses to about 114 µM), actives largely listed as inhibitors | AlphaScreen JMJD2A-Tudor / H3K4me3 peptide binding; further: nearly all actives have a fitted effect of over 50% in size
L3MBTL1 inh = inhibitors of human L3MBTL1. Q9Y468. AlphaScreen L3MBTL1–H3K9me1 peptide binding. Potency, µM (doses to about 57.1 µM), hits mostly inhibitors. hit rate 0.66% among 230,000; further: nearly all actives have a fitted effect of over 60% in size
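L3MBTL1 (50 nM) pre-complexed 30 min with biotinylated H3(1-15)K9me1 peptide (75 nM), then compounds added for 30 min at room temperature; AlphaScreen streptavidin donor/nickel chelate acceptor beads (10 ug/mL final) read after 30 min dark incubation.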
HP1b binding inh = blocks HP1-beta chromodomain binding to methylated histone tails | AlphaScreen HP1-beta / biotin-H3K9me3 peptide binding | Potency, µM (titrated, usually from 114 µM), most hits filed as inhibitors | hit rate 0.56% among 390,000 | AID 540317 | P83916; further: nearly all actives have a fitted effect of over 70% in size
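Compound inhibition of the preformed complex between 50 nM HP1-beta and 50 nM biotinylated H3K9me3 peptide was read by AlphaScreen. Buffer was PBS pH 7.4 with 0.01% Tween-20. Incubations ran 30 min at room temperature, with 10 ug/mL donor/acceptor beads.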
G9a inh = G9a (human) methyltransferase inhibition; Q96KQ7; G9a H3K9 monomethylation, AlphaScreen, 2 h; AID 504332; hit rate 8.8% among 350,000; Potency, µM (highest dose often 102 µM), most hits filed as inhibitors; further: nearly all actives have a fitted effect of over 75% in size
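G9a (20 nM) was preincubated 15 min with compound, then reacted 2 h at room temperature with 500 nM biotin-H3K9 peptide and 20 µM SAM. Monomethyl-H3K9 detected by AlphaScreen using anti-H3K9me1 antibody.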
Each line names hits and unclear results; the compound was inactive in the other large screens; ! = a repeat was not active. This is a sample that favours compounds with a hit; in the whole collection about 11% have one here. The call rests on the fitted dose curve; in most records, active means well fitted inhibition curve with a large enough effect; inconclusive means small, poorly fitted or top-dose-only effect; inactive means no such curve, though single readings can be large or run the other way.

O=[N+]([O-])c1ccc(Cl)c([N+](=O)[O-])c1	JMJD2A Tudor inh inconclusive
CCOC(=O)c1c(N)n(CCCOC(=O)c2ccco2)c2nc3ccccc3nc12	none (no result: L3MBTL1 inh)
O=C(c1cc2ccccn2n1)N1CCN(Cc2ccccc2)CC1	G9a inh inconclusive (no result: L3MBTL1 inh)
CCCCOc1ccc(Cn2c(=O)oc3ccccc32)cc1	none (no result: L3MBTL1 inh)
COc1ccc2c(c1O)-c1c(OC)c(OC)cc3c1[C@H](C2)N(C)CC3	none
O=C(Nc1ccc2nc(-c3cccs3)c(-c3cccs3)nc2c1)N1CCCCC1	none (no result: BAZ2B block, L3MBTL1 inh, G9a inh)
CCCCCn1c(NC(=O)c2ccco2)c(C(=O)OCC)c2nc3ccccc3nc21	JMJD2A Tudor inh inconclusive, HP1b binding inh inconclusive, G9a inh 50.1µM
COc1ccc(O)c(CN2CCCC(C(=O)c3ccccc3SC)C2)c1 (stereo unspecified)	BAZ2B block 50.1µM, JMJD2A Tudor inh 56.2µM, HP1b binding inh inconclusive (no result: G9a inh)
C[C@]12CCC3C(CC[C@]4(O)CC(O)CC[C@@]34C=O)[C@]1(O)CCC2C1=CC(=O)OC1 (stereo partly specified)	none (no result: BAZ2B block, JMJD2A Tudor inh, L3MBTL1 inh, HP1b binding inh)
NNCc1ccccc1	JMJD2A Tudor inh 20µM (no result: BAZ2B block, L3MBTL1 inh)
N#CC(C#N)=Cc1ccc([N+](=O)[O-])c(O)c1	G9a inh 8.91µM (no result: BAZ2B block, JMJD2A Tudor inh, L3MBTL1 inh, HP1b binding inh)
CCCN1CCc2cccc3c2[C@H]1Cc1ccc(O)c(O)c1-3	JMJD2A Tudor inh 22.4µM, HP1b binding inh 15.8µM, G9a inh 1.68µM (no result: BAZ2B block, L3MBTL1 inh)
O=C1C[C@@H]2OCC=C3CN4CC[C@]56c7ccccc7N1[C@@H]5[C@@H]2[C@H]3C[C@H]46 (tested in a mixture with another compound)	none (no result: BAZ2B block, JMJD2A Tudor inh, L3MBTL1 inh, HP1b binding inh)
C[N+]12CCC(CC1)C(=C(c1ccccc1)c1ccccc1)C2	G9a inh 3.55µM
COc1cccc(CSc2nc(-c3ccccc3OC)nc3c2Cc2c(CO)cnc(C)c2O3)c1	G9a inh inconclusive (no result: L3MBTL1 inh)
COc1ccc(/C=C/C2=CCN(C)CC2)cc1	G9a inh 79.4µM
Cc1ccc(N2C(=O)NC(=O)/C(=C\c3ccoc3)C2=O)cc1	BAZ2B block inconclusive, L3MBTL1 inh inconclusive, G9a inh 44.7µM
NC1=C(Br)C(=O)c2ccccc2C1=O	BAZ2B block inconclusive, G9a inh 50.1µM
COc1ccc(OC)c(N2C(=O)/C(=C/c3ccco3)C(=O)NC2=S)c1	BAZ2B block 1.41µM, JMJD2A Tudor inh 1.58µM, HP1b binding inh 3.16µM, G9a inh 1.78µM (no result: L3MBTL1 inh)
O=C1NC(=S)N(c2ccc(F)cc2)C(=O)/C1=C/c1ccco1	BAZ2B block 1.78µM, G9a inh inconclusive (no result: JMJD2A Tudor inh, HP1b binding inh)
N=C(N)c1ccc(CS(=O)(=O)F)cc1	none (no result: BAZ2B block, JMJD2A Tudor inh, L3MBTL1 inh, HP1b binding inh)
CN1CCc2cc(O)cc3c2C1Cc1ccc(O)c(O)c1-3 (stereo unspecified)	G9a inh 0.708µM (no result: BAZ2B block, JMJD2A Tudor inh, L3MBTL1 inh, HP1b binding inh)
Cc1ccc(/C=C2\C(=O)NC(=S)N(c3cccc(F)c3)C2=O)o1	BAZ2B block 50.1µM, JMJD2A Tudor inh 44.7µM, L3MBTL1 inh inconclusive, HP1b binding inh inconclusive, G9a inh 1.78µM
COc1ccccc1CN1CCCC(C(=O)c2ccccc2SC)C1 (stereo unspecified)	none (no result: G9a inh)
COc1ccc(N2C(=O)/C(=C/c3ccc(C)o3)C(=O)NC2=S)cc1	BAZ2B block 44.7µM, JMJD2A Tudor inh 31.6µM, G9a inh 10µM (no result: L3MBTL1 inh)
N#CC(C#N)=Cc1ccc(C=C(C#N)C#N)cc1	G9a inh 50.1µM
Cc1ccc(-c2nc(CN3C(=O)CN=C(c4ccccc4Cl)c4cc(Cl)ccc43)c(C)o2)cc1	none (no result: L3MBTL1 inh)
COC(=O)C1C=C2c3cccc4[nH]cc(c34)CC2N(C)C1 (stereo unspecified)	BAZ2B block 39.8µM, G9a inh inconclusive (no result: JMJD2A Tudor inh, L3MBTL1 inh, HP1b binding inh)
Cc1ccc(N2C(=O)NC(=O)/C(=C\c3cc(C)n(-c4ccc(C(=O)O)cc4)c3C)C2=O)cc1	G9a inh inconclusive (no result: L3MBTL1 inh)
O=C1NC(=O)C(CCc2ccncc2)(CCc2ccncc2)C(=O)N1Cc1ccc(F)cc1	none (no result: G9a inh)
CC[C@@H](CO)NC(=O)[C@@H]1C=C2c3cccc4c3c(cn4C)C[C@H]2N(C)C1	BAZ2B block inconclusive, G9a inh 6.31µM!
CCc1ccc(N2C(=O)NC(=O)/C(=C/c3ccsc3)C2=O)cc1	G9a inh 39.8µM (no result: JMJD2A Tudor inh, L3MBTL1 inh, HP1b binding inh)
COc1ccc(OC)c(N2C(=O)NC(=O)/C(=C/c3ccc([N+](=O)[O-])s3)C2=O)c1	BAZ2B block 39.8µM, JMJD2A Tudor inh 28.2µM, HP1b binding inh 31.6µM, G9a inh 11.2µM (no result: L3MBTL1 inh)
Cc1ccc(-n2c(C)cc(/C=C3/C(=O)NC(=O)N(C)C3=O)c2C)cc1	G9a inh inconclusive
O=C1NC(=O)N(Cc2ccccc2Cl)C(=O)/C1=C/c1cccs1	G9a inh 11.2µM (no result: BAZ2B block, L3MBTL1 inh)
COc1ccc(Cl)cc1NC(=O)CN1C(=O)CN=C(c2ccccc2)c2cc(Cl)ccc21	G9a inh inconclusive (no result: BAZ2B block, L3MBTL1 inh)
CC(=O)OC1CCC23C(=O)OC45CCC(C6=CC(=O)OC6)C4(C)CCC2C5CCC3(O)C1 (stereo unspecified)	none (no result: BAZ2B block, JMJD2A Tudor inh, L3MBTL1 inh, HP1b binding inh)
CC[C@@H](CO)NC(=O)[C@@H]1C=C2c3cccc4[nH]cc(c34)C[C@H]2N(C)C1	G9a inh 14.1µM (no result: BAZ2B block, L3MBTL1 inh)
O=C1NC(=O)C(=Cc2c(Cl)cccc2Cl)C(=O)N1	none (no result: BAZ2B block, L3MBTL1 inh, G9a inh)
CCC(CO)NC(=O)C1C=C2c3cccc4[nH]cc(c34)CC2N(C)C1 (stereo unspecified)	G9a inh inconclusive
c1ccc(CNC2CCCCCCC2)cc1 (tested in a mixture with another compound)	none (no result: BAZ2B block, L3MBTL1 inh, G9a inh)
CC(C)c1cccc(C(C)C)c1OC(=O)NC(=O)c1c(F)cccc1F	none (no result: L3MBTL1 inh)
NC(Cn1ccc(=O)c(O)c1)C(=O)O (stereo unspecified)	none (no result: BAZ2B block, JMJD2A Tudor inh, L3MBTL1 inh, HP1b binding inh)
CCCCCCCCCCCCCC(=O)O[C@@H]1[C@@H](C)[C@@]2(O)[C@H](C=C(CO)C[C@]3(O)C(=O)C(C)=C[C@@H]23)[C@@H]2C(C)(C)C12OC(C)=O (stereo partly specified)	none (no result: BAZ2B block, JMJD2A Tudor inh, L3MBTL1 inh, HP1b binding inh)
